Most compounds without a hit are left out; they make up all but 17% or so of the library.
DT40 TDP1 no CPT – qHTS for Inhibitors of human tyrosyl-DNA phosphodiesterase 1 (TDP1): qHTS in cells in absence of CPT. DT40 Tdp1-/- hTDP1 cells, no CPT, ATP luminescence, 48 h. Potency, µM (doses to about 46.2 µM), without a hit: at the top dose activity change, negative = growth inhibition, actives largely listed as inhibitors. 420,000 compounds, 15% hits. AID 686978, 2013; also: % is scaled to controls: 0 for no effect and ±100 for the full control effect; nearly all actives have a fitted effect of over 55% in size
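Camptothecin absent (DMSO only). Human TDP1-complemented DT40 knockout cells, 400 cells/well, 37 °C for minimum 48 hr; ATP measured via CellTiter-Glo, 30 min dark incubation, luminescence.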
HepG2 viability – counter-screen for TGF-b inhibitors: cytotoxicity in HepG2 cells | Potency, µM (series often up to 46.1 µM), for the others: top-dose activity change, negative = cytotoxicity, hits mostly cytotoxic | HepG2 CAGA-GFP viability, ATP luminescence, 18 h | 410,000 compounds, 0.76% hits
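HepG2 CAGA-GFP cells (1000/well, DMEM with 1% FBS) received compound, then TGF-beta at 500 pg/mL final, and were incubated 18 hours at 37 degrees C. Viability was read by CellTiter-Glo luminescence. Media-only wells were set as complete cell-killing and DMSO as no toxicity.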
TGFb SMAD3 inh – inhibitors of TGF-b signaling; HepG2 CAGA-GFP TGF-b/SMAD3 reporter, GFP fluorescence, 18 h; TGF-beta stimulated, 500 pg/mL final; Potency, µM (titrated, usually from 46.1 µM), for inactives: at the highest dose activity, negative = inhibition, actives largely listed as inhibitors; 410,000 compounds, 1.2% hits; also: % is scaled to controls: 0 for no effect and ±100 for the full control effect; nearly all actives have a fitted effect of over 65% in size
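TGF-beta reporter screen: HEPG2 CAGA-GFP, 1% FBS, 500 pg/mL TGF-beta final, 18 h; per-cell GFP summed per well; curves fitted and categorized by class.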
TDP1 cell CPT – DT40-hTDP1 cell growth loss with CPT. Potency, µM (series often up to 46.2 µM), for inactives: top-dose activity change, negative = growth inhibition, hits mostly inhibitors. 420,000 compounds, 12% hits. chicken DT40 Tdp1-/-;hTDP1 cells + 20 nM CPT, ATP luminescence, 48 h. AID 686979; also: % is scaled to controls: 0 for no effect and ±100 for the full control effect; nearly all actives have a fitted effect of over 55% in size
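Chicken DT40 Tdp1-/- cells stably complemented with human TDP1 were seeded at 400 cells/well in medium containing 20 nM camptothecin, exposed to pin-transferred compounds, and grown at 37 °C for at least 48 hr. Viability was read as ATP luminescence.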
S2 tox – viability counter-screen for ATXN expression inhibitors; Potency, µM (series often up to 56.7 µM), usual class: cytotoxic; S2 cells (HEK-293 line with an ATXN2-luciferase reporter) viability, CellTiter-Fluor protease fluorescence, 24 h; 400,000 compounds, 0.49% hits; also: nearly all actives have a fitted effect of over 40% in size
ATXN2 expr inh – ATXN2 expression inhibition | HEK-293 ATXN2-luciferase reporter, luminescence, 24 h | Potency, µM (series often up to 57 µM), without a hit: at the top dose activity change, negative = inhibition, hits mostly inhibitors | 360,000 compounds, 0.72% hits; also: % is scaled to controls: 0 for no effect and ±100 for the full control effect; nearly all actives have a fitted effect of over 55% in size
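ATXN2-luciferase reporter cells (luciferase flanked by upstream and downstream ATXN2 gene portions) were treated 24 h at 37 °C with compounds at up to 57 uM. SteadyGlo luminescence gave expression; GF-AFC fluorescence gave viability.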
Active calls of the source: *; i = inactive; ? = inconclusive; . = no result shown. Calls follow the shape of the dose curve; as a rule, active = well fitted curve in the direction sought with a large enough effect; inconclusive = small, poorly fitted or top-dose-only effect, or another doubt; inactive = no such curve, though single readings can be large; an effect the other way counts as inactive or inconclusive. Potency is read from the fitted curve at half-maximal effect.

SMILES | DT40 TDP1 no CPT | HepG2 viability | TGFb SMAD3 inh | TDP1 cell CPT | S2 tox | ATXN2 expr inh
CCN1C(=O)[C@H]2[C@@H](c3ccc(OC)cc3)N[C@]3(CCCN(Cc4ccc(F)cc4)C3=O)[C@H]2C1=O | ? | -4.1% | 1.9% | -24.6% | i | 3.9%
Cc1ccc(N2C(S)=C(C#N)C(=O)NC2c2cccs2)cc1 (stereo not drawn) | 13µM* | -21.5% | ? | 14.6µM* | i | .
COc1ccccc1NS(=O)(=O)c1cc(NC(=O)c2ccc(Cl)nc2)ccc1Cl | 7.31µM* | -25.6% | ? | 9.2µM* | ? | 20µM*
Cc1ccc(C)c(NC(=O)CCNS(=O)(=O)c2ccc3c(c2)CCCC(=O)N3)c1 | . | -7.5% | -2.6% | . | i | -2.3%
Cc1ccc(CNc2nc(N)c([N+](=O)[O-])c(NCc3ccccc3)n2)cc1 | -11.4% | 18.2% | 35.3% | -1.7% | i | -15.7%
COc1ccccc1C(=O)Nc1c(C(=O)NC(C)(C)C)oc2ccccc12 | 23.1µM* | -17.9% | . | ? | . | .
COc1cccc(C(=O)Nc2nnc(S(=O)(=O)N3CCCc4ccccc43)s2)c1 | ? | -50.1% | ? | ? | i | 13.1%
O=C(NCc1ccccc1)C12CN(Cc3ccccc3)CC1C(c1cccc([N+](=O)[O-])c1)=NO2 (stereo not drawn) | 23.1µM* | 1.0% | -4.8% | ? | i | -5.8%
Cc1ccc(C2=Nc3ccccc3N(CC(=O)NCc3ccc(F)cc3)C(=O)C2)cc1C | 23.1µM* | -7.6% | -6.7% | 14.6µM* | i | 27.0%
COc1ccc(Cl)cc1Nc1cc(C)nc2ccccc12 | 14.6µM* | -24.2% | 0.0% | ? | ? | -33.9%
O=[N+]([O-])c1ccc(/C=N/NS(=O)(=O)c2ccc(Cl)cc2)o1 | 16.4µM* | -7.2% | -13.4% | 9.2µM* | i | -9.6%
O=c1[nH]c2c(-c3nc(-c4ccc(Cl)cc4)cs3)c(O)cn2c2ccccc12 | 2.82µM* | -24.1% | -0.2% | 3.98µM* | . | .
O=c1[nH]cnc2c1ncn2C1OC(CO)CC1F (stereo not drawn) | 1.84µM* | -0.9% | 6.7% | 0.461µM* | i | 10.6%
COc1cc(S(=O)(=O)NCc2ccncc2)c(OC)cc1Br | 13µM* | 32.2% | -0.5% | ? | ? | -7.5%
CCOC(=O)N1CCc2c(sc3c2C(=O)NC(c2ccc(N(C)C)cc2)N3)C1 (stereo not drawn) | 3.66µM* | -15.6% | ? | 2.31µM* | . | .
Cc1cccc(NC(=O)CSc2ncc3c(n2)-c2cc(Cl)ccc2N(C)S3(=O)=O)c1C | ? | -1.8% | -16.0% | ? | ? | -1.4%
O=C(O)c1ccc(CN2C(=O)c3cccc4c([N+](=O)[O-])ccc(c34)C2=O)cc1 | 16.4µM* | -7.7% | 59.1% | 14.6µM* | . | ?
COc1cccc(C(=O)CC2(O)C(=O)N(Cc3ccccc3)c3ccccc32)c1 (stereo not drawn) | 6.51µM* | -17.4% | -1.4% | 6.51µM* | . | .
CCC(C)Sc1cc(-c2nc3ccccn3c2NC2CCCCC2)ccc1OC (stereo not drawn) | 14.6µM* | -117.3% | ? | 11.6µM* | 31.6µM* | ?
O=C(CCC1CCCCC1)NNC(=O)NC12CC3CC(CC(C3)C1)C2 | -20.8% | 0.0% | ? | ? | i | 0.7%
COCCNC(=O)c1onc(CSc2ccc(F)c(F)c2)c1C(=O)NCCOC | -6.7% | 6.3% | 14.3% | ? | i | 9.9%
O=C(NCc1ccccn1)C1CCN(C2CCN(Cc3cccc(F)c3)CC2)CC1 | -0.5% | -1.0% | -10.9% | -19.0% | i | .
CCOC(=O)N1C2=NC(C(=O)OC)=C(C(=O)OC)[C@@H]3N(Cc4ccccc4)c4ccccc4[C@]23C[C@H]1C(=O)OC | ? | -6.4% | 1.0% | 18.4µM* | ? | -2.4%
CCCn1c2ccccc2c2nnc(SC(CC)C(=O)Nc3cc(C)on3)nc21 (stereo not drawn) | 29.1µM* | -6.3% | -0.7% | ? | i | -4.4%
CC1(C)CC(=O)C=C(Nc2ccc3c(c2)CCC3)C1 | ? | -3.0% | 0.3% | -4.6% | ? | .
SMILES | DT40 TDP1 no CPT | HepG2 viability | TGFb SMAD3 inh | TDP1 cell CPT | S2 tox | ATXN2 expr inh
C[C@@H]1CN([C@@H](C)CO)S(=O)(=O)c2ccc(C#Cc3cccc(F)c3)cc2O[C@@H]1CN(C)CC1CC1 | ? | -37.3% | ? | ? | ? | ?
Cc1ccccc1-c1nc(CN(C)C(C)c2ccon2)c(C)o1 (stereo not drawn) | ? | -2.9% | -0.7% | ? | i | 0.4%
Cc1nc(SCC(=O)Nc2ccccn2)n[nH]1 | 0.9% | -0.6% | -2.0% | 3.5% | i | 3.3%
C#C[C@]1(O)CC[C@@H]2[C@H]3CCc4cc(OC)ccc4[C@@H]3CC[C@@]21C | . | . | . | . | i | .
CCOC(=O)N1CCC(NC(=O)c2cnn(-c3cccc(F)c3)c2-n2cccc2)CC1 | 18.4µM* | -0.3% | 0.0% | ? | . | .
Cc1cccc(N/C(N)=N/c2nc(C)cc(C)n2)c1 | 16.4µM* | -2.8% | -9.5% | ? | i | -5.4%
CN(C)c1ccc(/C=C/c2nccc3ccccc23)cc1 | ? | -52.2% | 71.8% | ? | . | .
C=CCOc1cccn2c(N(C)C(=O)c3ccc(OC)cc3)c(CC)nc12 | -22.3% | -4.9% | 4.0% | ? | i | 7.9%
COc1ccc(OC)c(/C=N/NC(=O)CCc2ccc(O)c(O)c2)c1 | ? | -6.8% | -22.8% | 20.6µM* | i | 6.0%
Cc1cc2nc(-c3cccc(Cl)c3)c(Cc3ccsc3)n2c(C)c1Br | ? | . | . | ? | i | 14.9%
COc1ccc2c(c1)[C@H]1[C@H](CO2)[C@H](c2ccccc2)[C@]2(C)C(=O)Nc3ccc(F)cc3C(=O)N12 | ? | -4.6% | 2.5% | ? | i | -2.7%
Cc1ccc(CN(C(=O)COc2cccc([N+](=O)[O-])c2)c2ccccn2)cc1 | 20.6µM* | -12.8% | -14.4% | ? | i | 0.7%
Cc1ccc2nc(-c3ccc4c(c3)NC(=O)CO4)cn2c1 | ? | -28.1% | 26.5% | 0.2% | ? | -35.1%
